Consider 8 compounds from PubChem BioAssay (EPA / NIEHS).

Records with an inconclusive call do not appear. Calls of active or inactive are those of the source. Rule for the calls, unless noted: active = hit-call score of the fitted dose curve at least 0.9, where 1 is the maximum; inactive = score below 0.9.

Assay [1] is described as follows: APR_HepG2_CellCycleArrest_1hr: Apredica 1-hour HepG2 Assay for Cell Cycle Arrest (AID 2282666). The note with it: high-content imaging, actives raise or lower the signal. An outline of the steps: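 HepG2 cells exposed for 1 h to 0.39–200 uM compound (0.5% DMSO). Fixed, Hoechst-stained nuclei imaged by ArrayScan; DNA content quantified by Cell Cycle analysis; bidirectional fit against DMSO.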

Assay [2] can be described thus: ACEA_ER_80hr: ACEA Biosciences xCELLigence Real-Time Cell Analysis on Estrogen Receptor Agonism for Proliferation (AID 2282667; active = hit-call score of the fitted dose curve at least 0.9, where 1 is the maximum). Particulars: T47D proliferation, impedance (xCELLigence), 80 h. An outline of the steps: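 Real-time impedance growth kinetics of human T-47D breast cells read 80 h after dosing, gain-of-signal fitted relative to DMSO. Compounds: 1:4 serial series, top final concentration 100 uM, n = 2.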

A short description of assay [3]: APR_HepG2_CellLoss_1hr: Apredica 1-hour HepG2 Assay for Cell Loss (AID 2282668).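 Note: curves fitted both ways against DMSO so gain or loss of cells counts.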 The note with it: high-content imaging. In outline: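 HepG2 cells were treated for 1 h with compound at 0.39–200 uM, in duplicate, in 0.5% DMSO. After formaldehyde fixation, Hoechst 33342-stained nuclei were imaged on an ArrayScan to count cells. Data were fitted bidirectionally versus DMSO.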

Assay [4] can be described thus: APR_HepG2_MicrotubuleCSK_1hr: Apredica 1-hour HepG2 Assay for Microtubule CSK Stabilty (AID 2282669). Particulars: HepG2 microtubule cytoskeleton imaging, actives raise or lower the signal. In outline:
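HepG2 cells exposed 1 h to 0.39–200 uM compound (0.5% DMSO, duplicates), then formaldehyde-fixed, permeabilized and immunostained for alpha-tubulin with Hoechst nuclei. Imaged by ArrayScan high-content analysis; bidirectional fit versus DMSO.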

Assay [5] can be described thus: APR_HepG2_NuclearSize_1hr: Apredica 1-hour HepG2 Assay for Nuclear Size (AID 2282670). The note with it: high-content imaging, actives raise or lower the signal. An outline of the steps:
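HepG2 cells dosed 1 hr with 0.39–200 uM compound (0.5% DMSO), formaldehyde-fixed, Hoechst 33342-stained and imaged at 20x; nuclear diameter from nuclear stain, fitted bidirectionally against DMSO.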

Assay [6] is described as follows: APR_HepG2_p53Act_1hr: Apredica 1-hour HepG2 Assay for p53 Activation (AID 2282671). Particulars: high-content imaging, actives raise or lower the signal. In outline:
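HepG2 cells treated 1 h with compound at 0.39–200 uM (10 concentrations, duplicate) in 0.5% DMSO. Formaldehyde-fixed, permeabilised cells immunostained for p53 with Hoechst 33342; high-content imaging, bidirectional fit versus DMSO.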

Assay [7] in a line: APR_HepG2_MitoticArrest_1hr: Apredica 1-hour HepG2 Assay for Mitotic Arrest (AID 2282672). Particulars: high-content imaging, actives raise or lower the signal. In outline:
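HepG2 cells exposed 1 hr to compounds at 0.39–200 uM (0.5% v/v DMSO final), then fixed in 3.7% formaldehyde and immunostained for phospho-histone H3 with Hoechst 33342. Mitotic arrest scored by automated fluorescence imaging, fitted bidirectionally versus DMSO.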

The nature of assay [8]: APR_HepG2_P-H2AX_1hr: Apredica 1-hour HepG2 Assay for H2AX Phosphorylation (AID 2282673). Particulars: high-content imaging, actives raise or lower the signal. In outline:
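HepG2 dosed 1 hr at 0.39-200 uM (0.5% DMSO final), duplicate. Fixed in 3.7% formaldehyde, Triton permeabilized, immunostained for phospho-histone H2A.x (1:200) with Hoechst 33342; ArrayScan 20x imaging, bidirectional fit vs DMSO.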

The nature of assay [9]: APR_HepG2_CellCycleArrest_24hr: Apredica 24-hour HepG2 Assay for Cell Cycle Arrest (AID 2282905).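 Note: cell cycle arrest scored as ratio of 2N to 4N nuclear DNA content.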 The note with it: imaging, actives raise or lower the signal. In outline: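 Cell cycle arrest is scored from nuclear DNA content measured by high-content imaging of Hoechst 33342-stained HepG2 cells following 24-hour treatment at ten concentrations up to 200 uM, with DMSO as baseline.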

Assay [10] is described as follows: APR_HepG2_NuclearSize_24hr: Apredica 24-hour HepG2 Assay for Nuclear Size (AID 2282907). The note with it: high-content imaging, actives raise or lower the signal. An outline of the steps: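 Compounds in DMSO (final 0.5%) were added to human HepG2 hepatoma cells at ten concentrations up to 200 uM for 24 hr. Fixed nuclei were stained with Hoechst 33342, and nuclear diameter was quantified from automated images.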

Assay [11] is described as follows: APR_HepG2_CellLoss_24hr: Apredica 24-hour HepG2 Assay for Cell Loss (AID 2282908).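 For AC50: fit in both directions so a hit may be cell loss or gain.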 The note with it: high-content imaging. In outline:
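Cell number is quantified by fluorescence imaging of Hoechst 33342-stained nuclei following dosing at 0.39–200 uM in 0.5% DMSO. Curves are fitted in both directions from the DMSO baseline.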

Assay [12] is described as follows: APR_HepG2_MicrotubuleCSK_24hr: Apredica 24-hour HepG2 Assay for Microtubule CSK Stabilty (AID 2282909). Particulars: HepG2 microtubule cytoskeleton imaging, actives raise or lower the signal. An outline of the steps:
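Steps: dose HepG2 for 24 h (0.39–200 uM, 0.5% DMSO); fix 30 min in 3.7% formaldehyde at room temperature; permeabilize; stain alpha-tubulin 60 min; image microtubule cytoskeleton at 20x. Signal change fitted in both directions relative to DMSO.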

The nature of assay [13]: APR_HepG2_MitoticArrest_24hr: Apredica 24-hour HepG2 Assay for Mitotic Arrest (AID 2282910). The note with it: high-content imaging, actives raise or lower the signal. An outline of the steps: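 Compounds are dosed onto HepG2 cells across ten concentrations up to 200 uM for 24 hr. Cells are then fixed in 3.7% formaldehyde, permeabilised, and labelled for phospho-histone H3 and nuclei; images are scored by cell cycle analysis and fitted bidirectionally relative to DMSO.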

Assay [14] in a line: APR_HepG2_MitoMembPot_24hr: Apredica 24-hour HepG2 Assay for Mitochondrial Membrane Potential (AID 2282911). Particulars: imaging, actives raise or lower the signal. An outline of the steps:
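Mitochondrial membrane potential imaged via MitoTracker Red CMXRos (250 nM, 30 min pre-fixation) in fixed HepG2 cells with Hoechst nuclear identification. Ten concentrations 0.39–200 uM, 24 h treatment, 0.5% DMSO; CCCP as positive control.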

Assay [15] is described as follows: APR_HepG2_MitoMass_24hr: Apredica 24-hour HepG2 Assay for Mitochondrial Mass (AID 2282912). The note with it: high-content imaging, actives raise or lower the signal. An outline of the steps:
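The liver line HepG2 was dosed in duplicate across a 0.39–200 uM series, with final DMSO held at 0.5% v/v, and harvested at 24 hr. High-content imaging measured mitochondrial dye staining.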

The nature of assay [16]: APR_HepG2_p53Act_24hr: Apredica 24-hour HepG2 Assay for p53 Activation (AID 2282913).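 Note: p53 protein immunofluorescence averaged per cell in HepG2 with Hoechst nuclei.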 The note with it: high-content imaging, actives raise or lower the signal. An outline of the steps:
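Fluorescence imaging of formaldehyde-fixed HepG2 cells labelled for p53 and with Hoechst, 24 h after dosing (0.39–200 uM, duplicate wells, 0.5% v/v DMSO). Signal fitted in both directions relative to DMSO.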

Assay [17] can be described thus: APR_HepG2_CellCycleArrest_72hr: Apredica 72-hour HepG2 Assay for Cell Cycle Arrest (AID 2282914). Particulars: high-content imaging, actives raise or lower the signal. In outline: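 Read-out: nuclear DNA content from Hoechst 33342 high-content imaging (20x, six fields/well) after 3.7% formaldehyde fixation, fitted bidirectionally against DMSO. Treatment was 72 h in HepG2, ten concentrations 0.39–200 uM, duplicate, 0.5% DMSO.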

A short description of assay [18]: APR_HepG2_MitoMass_1hr: Apredica 1-hour HepG2 Assay for Mitochondrial Mass (AID 2282674). Particulars: high-content imaging, actives raise or lower the signal. An outline of the steps: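 HepG2 cells dosed 1 hr with 0.39-200 uM compound (0.5% DMSO), duplicate wells. Mitochondria stained with 250 nM MitoTracker Red CMXRos for 30 min before formaldehyde fixation, imaged at 20x by ArrayScan; bidirectional fit versus DMSO.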

A short description of assay [19]: APR_HepG2_MitoMembPot_1hr: Apredica 1-hour HepG2 Assay for Mitochondrial Membrane Potential (AID 2282675). The note with it: imaging, actives raise or lower the signal. In outline: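 HepG2 cells dosed 1 hour with 0.39–200 uM compound in duplicate, 0.5% DMSO final. MitoTracker Red CMXRos (250 nM, 30 min) loaded before formaldehyde fixation; fluorescence quantified by high-content imaging, bidirectional fitting versus DMSO.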

Assay [20] is described as follows: APR_HepG2_StressKinase_1hr: Apredica 1-hour HepG2 Assay for Stress Kinase (AID 2282906). The note with it: HepG2 stress kinase (phospho-c-Jun) imaging, actives raise or lower the signal. An outline of the steps: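 HepG2 cells dosed 0.39-200 uM (0.5% DMSO) for 1 h, then formaldehyde-fixed. Stress kinase read by phospho-c-Jun immunofluorescence using high-content imaging; bidirectional fit vs DMSO.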

Turning to `CS(=O)(=O)c1ccc(C(=O)C2C(=O)CCCC2=O)c([N+](=O)[O-])c1`, the result in assay [1], in assay [2], in [3], in [4], in assay [5] and in [6] was inactive. Moreover, the result in assay [7], in [8], in assay [9], in assay [10], in [11] and in assay [12] was inactive. Besides, the compound was classed as inactive in assay [13], in [14], in [15], in assay [16] and in assay [17].
By AC50 is commonly meant the concentration giving half of the maximal activity seen. On to `CC(C)N1C(=O)c2ccccc2NS1(=O)=O`, for which the AC50 in [1] was 59.2 nM (active). Moreover, the compound was called inactive in assay [2], in [4], in [5], in assay [6], in [7] and in [8]. The compound was classed as inactive in assay [18], in [19], in assay [9], in assay [10], in assay [11] and in assay [12]. Moreover, the result in assay [13], in [14] and in assay [16] was inactive.
As to `OC(c1ccc(Cl)cc1)(c1ccc(Cl)cc1)C(Cl)(Cl)Cl`, the compound was called inactive in assay [1], in assay [2], in assay [4], in assay [7], in assay [9] and in [12]. The compound was classed as inactive in assay [13] and in assay [14]. Besides, the AC50 in assay [3] was 89.3 µM (active); in [6], 109 µM (active); in assay [8], 90.1 µM (active); in [19], 34.2 µM (active); in assay [20] it was 30.9 µM (active); in [10], 74.1 µM (active). For the same compound, the results for the AC50 in [11] and in assay [16] were 43.1 µM (active) and 112 µM (active), respectively.
Take `CC(C)C1(C)N=C(c2ncccc2C(=O)O)NC1=O` (stereo not given): the compound was classed as inactive in assay [1], in assay [2], in assay [3], in assay [4], in [5] and in [6]. The compound was classed as inactive in assay [7], in assay [8], in assay [19], in assay [9], in assay [10] and in assay [11]. In addition, the compound was called inactive in [12], in assay [13], in [14], in [15] and in [16].
`N#Cc1c[nH]cc1-c1cccc2c1OC(F)(F)O2`: the compound was classed as inactive in assay [1], in assay [2], in assay [3], in assay [4], in assay [6] and in assay [7]. In addition, the result in assay [8], in [18], in assay [10], in assay [12], in assay [13] and in [16] was inactive. Moreover, the AC50 in assay [9] is 26.9 µM (active); in assay [11], 22.4 µM (active); in [14], 53.6 µM (active); in assay [17] it was 39.8 µM (active).
For the compound `CCSC(=O)N1CCCCCC1`, the call in assay [1], in assay [2], in assay [4], in assay [5], in [6] and in [7] was inactive. For the same compound, the outcome in [8], in assay [9], in assay [10], in assay [11], in assay [12] and in assay [13] was inactive. Besides, the call in assay [14], in assay [16] and in assay [17] was inactive.
As to `CCCC(=NOCC)C1=C(O)CC(CC(C)SCC)CC1=O` (stereo not given), the call in [1], in assay [2], in assay [4], in assay [5], in assay [6] and in assay [7] was inactive. In addition, the result in assay [8], in assay [19], in assay [9], in [10], in assay [11] and in assay [12] was inactive. Also, the outcome in assay [13], in assay [14], in assay [15], in [16] and in assay [17] was inactive.
For the compound `Clc1nc(Cl)nc(Nc2ccccc2Cl)n1`, the call in assay [1], in assay [2], in [4], in [5], in assay [6] and in assay [7] was inactive. For the same compound, the outcome in assay [8], in assay [18], in [9], in assay [10], in assay [11] and in [12] was inactive. The outcome in assay [13], in [14], in assay [16] and in assay [17] was inactive.
